Only a selection was taken, and hits are over-represented in it overall.
NOMO-1 viab: STK33 inhibitor candidate reducing NOMO-1 cell viability | NOMO-1 AML viability, CellTiter-Glo luminescence, 72 h | 37,000 tested, 7.5% active | inhibition, % (concentration not given with the values); in the data active means inhibition above about 80%; inconclusive means no clear call, values can overlap the other calls
STK33 inh: inhibitors of human STK33 kinase. Q9BYT3. ADP-Glo luminescence, MBP substrate. AID 2322. 27,000 tested, 0.44% active. inhibition, % at 12.5 µM; in the data active means inhibition above about 20%; inconclusive means no clear call, values can overlap the other calls
Target sequence (Q9BYT3 whole entry, looked up): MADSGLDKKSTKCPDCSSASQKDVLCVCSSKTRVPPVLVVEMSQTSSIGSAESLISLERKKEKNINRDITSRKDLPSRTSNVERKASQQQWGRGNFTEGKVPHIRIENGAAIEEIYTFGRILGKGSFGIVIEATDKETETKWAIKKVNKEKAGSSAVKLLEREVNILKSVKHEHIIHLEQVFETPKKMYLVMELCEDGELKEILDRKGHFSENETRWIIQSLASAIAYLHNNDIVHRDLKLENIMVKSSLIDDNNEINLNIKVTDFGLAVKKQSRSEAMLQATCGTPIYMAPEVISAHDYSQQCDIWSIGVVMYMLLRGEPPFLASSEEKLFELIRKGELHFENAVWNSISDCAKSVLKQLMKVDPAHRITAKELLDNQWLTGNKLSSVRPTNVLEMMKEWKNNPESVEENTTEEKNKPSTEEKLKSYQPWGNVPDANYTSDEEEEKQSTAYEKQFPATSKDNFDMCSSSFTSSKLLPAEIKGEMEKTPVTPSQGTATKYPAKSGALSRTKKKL
PD-1 reversal: activators reversing PD-1 mediated T-cell inhibition; 29,000 tested, under 10 active; primary human CD4 T cells, PD-L1 beads, CellTiter-Glo 96 h; activation, % (concentration not given with the values); call rule not given here
A number is an active result; - = inactive; ? = inconclusive; . = no result shown.

SMILES	NOMO-1 viab	STK33 inh	PD-1 reversal
COc1ccc(S(=O)(=O)N(C)C[C@@H]2Oc3ccc(NC(=O)Nc4ccc(F)cc4)cc3CC(=O)N([C@H](C)CO)C[C@H]2C)cc1	-	-	-
Nc1ccc2nc(SCC(=O)Nc3ccc(Oc4ccccc4)cc3)sc2c1	-	-	.
CC(=O)Oc1ccc2c(=O)c(Oc3ccc(Cl)cc3)c(C)oc2c1	-	.	-
C[C@H](CO)N1C[C@H](C)[C@H](CN(C)S(=O)(=O)c2ccc(F)cc2)Oc2ccc(NC(=O)Nc3ccc4c(c3)OCO4)cc2CC1=O	126	-	-
O=C(CSc1ncnc2sc(-c3ccccc3)cc12)NC1CCCCC1	103.9	-	-
C[C@H](CO)N1C[C@H](C)[C@H](CN(C)Cc2ccc(C(=O)Nc3ccccc3N)cc2)Oc2ccc(NC(=O)Nc3ccccc3)cc2C1=O	?	.	-
Cc1nccc(-c2cccc(NS(=O)(=O)c3ccccc3C(F)(F)F)c2)n1	-	-	-
COc1ccc(C(=O)COc2ccc(NC(=O)c3cccc([N+](=O)[O-])c3)cc2)cc1	-	-	-
COc1ccc(C(=O)CC(C#Cc2ccccc2)CC(=O)c2ccc(OC)cc2)cc1	-	.	-
COc1ccc(OC)c(S(=O)(=O)Nc2ccc(O)c3ccccc23)c1	127	-	-
O=C1O[C@H](c2ccccc2)[C@H](c2ccccc2)N2[C@H]1[C@@H](C(=O)N1CCN(c3ncccn3)CC1)[C@]1(C(=O)Nc3ccc(C#CCCO)cc31)[C@H]2c1ccc(O)cc1	.	-	.
O=C1O[C@H](c2ccccc2)[C@H](c2ccccc2)N2[C@H]1[C@@H](C(=O)Nc1nc3ccccc3s1)[C@]1(C(=O)Nc3ccc(C#CC4(O)CCCCCC4)cc31)[C@H]2c1ccc(OCCO)cc1	.	-	.
Cc1cc(C)c(C#N)c(SCCS(=O)(=O)c2nc3ccccc3s2)n1	128.2	-	-
Cc1cc(C)c2oc(-c3ccc(NC(=O)COc4ccccc4[N+](=O)[O-])cc3)nc2c1	-	-	-
C[C@@H]1CN([C@@H](C)CO)C(=O)c2cc(NC(=O)c3ccncc3)ccc2O[C@@H]1CN(C)Cc1ccc(C(=O)Nc2ccccc2N)cc1	?	.	-
C[C@@H]1CCCCO[C@@H](CN(C)Cc2ccc(C(=O)O)cc2)[C@@H](C)CN([C@H](C)CO)C(=O)c2cc(NC(=O)Nc3ccc(C(F)(F)F)cc3)ccc2O1	-	-	-
CC(C)NC(=O)Nc1ccc2c(c1)CC(=O)N([C@H](C)CO)C[C@H](C)[C@H](CN(C)Cc1ccc(C(F)(F)F)cc1)O2	-	.	.
OCCCNc1ncnc2scc(-c3ccccc3)c12	-	-	-
O=C(COc1ccc(Br)cc1)Nc1cccc(-c2nnc(-c3ccccc3)o2)c1	-	-	-
C[C@@H]1CCCCO[C@H](CN(C)S(=O)(=O)c2cccs2)[C@@H](C)CN([C@H](C)CO)C(=O)c2cc(NC(=O)Nc3ccc(C(F)(F)F)cc3)ccc2O1	90	-	-
COc1ccc(-c2cc(C(F)(F)F)n3nc(C(=O)N(C)Cc4cnn(C)c4C)cc3n2)cc1OC	-	?	-
CCc1cccc(C)c1NC(=O)CSc1nc2sc3c(c2c(=O)n1C)CCC(C)C3 (stereo unspecified)	95	-	.
Cc1ccc(N2C3=C(C(=O)CC(C)(C)C3)C(c3cccs3)C3=C2CC(C)(C)CC3=O)cc1C	118	-	-
O=[N+]([O-])c1ccc(NCCNCCO)cc1	-	-	.
COc1cc(NC(=O)Cn2nc(C(F)(F)F)c(Cl)c2C)cc(OC)c1OC	-	-	-
SMILES	NOMO-1 viab	STK33 inh	PD-1 reversal
CN1CCCC(CC2c3ccccc3Sc3ccccc32)C1 (stereo unspecified)	-	-	.
COc1ccc(NC(=O)Nc2ccc3c(c2)CC(=O)N([C@@H](C)CO)C[C@@H](C)[C@@H](CN(C)S(=O)(=O)c2ccc(F)cc2)O3)cc1	-	-	-
COc1cc(OC)cc(C2C(C#N)=C(N)Oc3n[nH]c(-c4cccnc4)c32)c1 (stereo unspecified)	-	-	.
COC(=O)c1cc(Cc2ccccc2)sc1NC(=O)c1cc(-c2cccnc2)nc2ccccc12	-	-	.
O=C(/C=C/c1ccc(O)c(O)c1)OCCc1ccccc1	141	-	-
Cc1ccc(S(=O)(=O)N(C)C[C@H]2Oc3ccc(NC(=O)Nc4ccc(C(F)(F)F)cc4)cc3CC(=O)N([C@@H](C)CO)C[C@@H]2C)cc1	-	-	-
CCOC(=O)Cc1[nH]nc2c1C(C1CC=CCC1)C(C#N)=C(N)O2 (stereo unspecified)	114	-	.
C[C@@H]1CCCCO[C@@H](CN(C)Cc2ccccc2)[C@@H](C)CN([C@H](C)CO)C(=O)c2cc(NC(=O)Nc3ccc(C(F)(F)F)cc3)ccc2O1	115	-	-
CCOC(=O)c1c(CSc2nc(C)ccc2C#N)oc2ccc(OC(C)=O)cc12	117	.	-
C[C@@H]1CCCCO[C@@H](CN(C)Cc2ccc3c(c2)OCO3)[C@@H](C)CN([C@H](C)CO)C(=O)c2cc(NC(=O)Nc3ccc(C(F)(F)F)cc3)ccc2O1	113	-	-
CCCn1nnc(NC(=O)COc2ccc(Cl)c(C)c2)n1	-	-	-
CC(C)(C)NC(=O)CSc1nnc(-c2ccco2)n1-c1ccccc1	-	-	-
C[C@H](CO)N1C[C@H](C)[C@H](CN(C)Cc2ccc(-c3ccccc3)cc2)Oc2ccc(NS(=O)(=O)c3ccc(F)cc3)cc2CC1=O	94.5	-	-
Cc1ccc2c(c1)NC(C(F)(F)F)(C(F)(F)F)NC2=O	-	.	-
Cc1cc(C)c(C#N)c(SCC(O)CS(=O)(=O)c2ccc(C(C)(C)C)cc2)n1 (stereo unspecified)	-	-	-
C[C@@H]1CN([C@@H](C)CO)C(=O)c2cccc(N(C)C)c2O[C@@H]1CN(C)Cc1ccc(C(=O)Nc2ccccc2N)cc1	128	.	-
CC1(C)CC[C@]2(C(=O)O[C@@H]3O[C@H](CO)[C@@H](O)[C@H](O)[C@H]3O)CC[C@]3(C)C(=CCC4[C@@]5(C)C[C@@H](O)[C@H](O)[C@@](C)(CO)C5CC[C@]43C)C2C1 (stereo partly specified)	-	-	-
COc1cccc(NC(=O)CSc2nnc(-c3ccccc3)n2-c2ccc(Cl)cc2)c1	-	-	-
COc1ccccc1OCC(=O)Nc1cccc(-c2nnc(-c3ccccc3)o2)c1	-	-	-
Cc1ccc(-c2nnc3c4ccccc4c(C)nn23)cc1S(N)(=O)=O	-	-	-
COc1ccc(CN(C)C[C@@H]2Oc3ccc(NC(=O)Nc4ccc(OC)cc4)cc3C(=O)N([C@@H](C)CO)C[C@H]2C)cc1	-	.	.
O=C(COc1ccc2ccccc2c1Br)Nc1ccccc1C(=O)NC1CCCCC1	-	-	.
CCn1c(SCC(=O)Nc2sc3c(c2C#N)CCC(C(C)(C)C)C3)nnc1-c1cccc(C)c1 (stereo unspecified)	-	-	-
CCn1cc(CN(C)C(=S)Nc2cccc(C(C)=O)c2)c(C)n1	-	-	.
C[C@@H]1CN([C@@H](C)CO)C(=O)c2cc(NC(=O)Nc3ccccc3)ccc2O[C@@H]1CN(C)Cc1ccc(C(=O)Nc2ccccc2N)cc1	110.9	.	-
C[C@H](CO)N1C[C@H](C)[C@@H](CN(C)S(=O)(=O)c2ccccc2)Oc2ccc(NC(=O)Nc3ccc(C(F)(F)F)cc3)cc2C1=O	-	-	-
COc1ccc(CN(C)C[C@@H]2Oc3ccc(NC(=O)Nc4ccc(C(F)(F)F)cc4)cc3C(=O)N([C@H](C)CO)C[C@@H]2C)cc1	114.0	-	-
CO[C@H]1C[C@@H]2CC[C@@H](C)[C@@](O)(O2)C(=O)C(=O)N2CCCC[C@H]2C(=O)O[C@H]([C@H](C)C[C@@H]2CC[C@@H](O)[C@H](OC)C2)CC(=O)[C@H](C)/C=C(\C)[C@@H](O)[C@@H](OC)C(=O)[C@H](C)C[C@H](C)/C=C/C=C/C=C\1C	131.4	-	-

Bioassay records from PubChem.
